For test [1] the following is noted: Ebola virus entry assay, green fluorescence channel.
The conditions of test [2]: Ebola virus entry assay, blue channel fluorescence.
For test [3] the following is noted: Ebola virus entry assay, ratio channel.
The conditions of test [4]: Ebola virus entry assay, reporter ratio channel; Channel type: primary.

Each structure is given as a SMILES string. Values without a mark were called inactive. For some assays here: Potency and affinity values are given separately. The source made the active and inactive calls. The rule behind the calls is not given here.
Throughout, for efficacy: 0% is about no effect.

Turning to `O[C@@H](COc1cccc2ncccc12)CN1CCN(C2c3ccccc3[C@@H]3[C@H](c4ccccc42)C3(F)F)CC1` (some centres not stated), the efficacy in test [1] is 34.8%. In addition, the AC50 in test [2], in test [3] and in test [4] was 10 µM (active) each time.

For `CC(=O)c1ccc2c(c1)N(CCCN1CCC(CCO)CC1)c1ccccc1S2`, the efficacy in test [1] is 62.5%. Moreover, the AC50 was 3.16 µM (active) in test [2], 2.82 µM (active) in test [3] and 2.82 µM (active) in test [4].

Take `CC1=C(CC(=O)O)c2cc(F)ccc2/C1=C\c1ccc(S(C)=O)cc1` (configuration not stated): the efficacy in test [1] was 55.9%. Moreover, the result in test [2], in test [3] and in test [4] was inactive.

On to `COc1cccc(N(C)C(=S)Oc2ccc3c(c2)CCCC3)n1`, for which the efficacy in test [1] is 84.1%. Besides, the AC50 is 17.8 µM (active) in test [2], 28.2 µM (active) in test [3] and 28.2 µM (active) in test [4].

For `CN1CCC(Nc2ncc3ncnc(Nc4ccc(F)c(Cl)c4)c3n2)CC1`, the efficacy in test [1] is 97.2%. Further, the call in test [2], in test [3] and in test [4] was inactive.

As for `CC[C@]12CCCN3CCc4c(n(c5ccccc45)C(=O)C1)[C@@H]32`, in test [1], the efficacy was 62%. The concentration at half-maximal activity (AC50) in test [2], in test [3] and in test [4] was 28.2 µM (active) each time.

In the case of `CN1CCN(CCC(=O)N2c3ccccc3Sc3ccc(C(F)(F)F)cc32)CC1`, the efficacy in test [1] was 68.9%. The AC50 was 4.47 µM (active) in test [2], 2.82 µM (active) in test [3] and 2.82 µM (active) in test [4].

As for `Nc1c2c(nc3c1CCC3)CCCC2`, in test [1], the efficacy was 42.2%. The half-maximal activity concentration (AC50) was 28.2 µM (active) in test [2] and 31.6 µM (active) in test [4]. Further, the outcome in test [3] was inactive.

With `Cc1cccc(N(C)C(=S)Oc2ccc3c(c2)CCC3)c1`, the efficacy in test [1] was 64.2%. Besides, the AC50 in test [2] and in test [4] was 39.8 µM (active) throughout. For the same compound, in test [3], the result was inactive.

`O=C(CCCN1CCN(c2ccc(F)cc2)CC1)NC1c2ccccc2CSc2ccccc21` (configuration not stated): in test [1], the efficacy was 64.4%. In addition, the figures for the half-maximal activity concentration (AC50) in test [2], in test [3] and in test [4] were 8.91 µM (active), 7.08 µM (active) and 7.08 µM (active), respectively.

For the compound `Clc1ccc2c(c1)CCc1cccnc1C2=C1CCNCC1`, the efficacy in test [1] is 49.7%. The concentration at half-maximal activity (AC50) in test [2] is 7.08 µM (active); in test [3], 7.94 µM (active); in test [4] it was 7.94 µM (active).

Regarding `C[C@H]1O[C@@H](O[C@H]2CC[C@@]3(C)[C@H](CC[C@@H]4[C@@H]3C[C@@H](O)[C@]3(C)[C@@H](C5=CC(=O)OC5)CC[C@]43O)C2)C[C@H](O)[C@@H]1O[C@H]1C[C@H](O)[C@H](O[C@H]2C[C@H](O)[C@H](O[C@@H]3O[C@H](CO)[C@@H](O)[C@H](O)[C@H]3O)[C@@H](C)O2)[C@@H](C)O1`, the efficacy in test [1] was -58.9%. The AC50 in test [2] was 1.58 µM (active); in test [3], 0.891 µM (active); in test [4] it was 0.891 µM (active).

In the case of `Cc1oc(-c2ccccc2)nc1CCC(=O)c1ccc(CC2SC(=O)NC2=O)cc1` (configuration not stated), in test [1], the efficacy was 43.2%. The call in test [2], in test [3] and in test [4] was inactive.

As to `O=c1[nH]c2ccccc2n1CCCN1CCN(C(c2ccccc2)c2ccccc2)CC1`, the efficacy in test [1] was -120%. The results for the AC50 in test [2], in test [3] and in test [4] were 12.6 µM (active), 3.98 µM (active) and 3.98 µM (active), respectively.

`COc1ccc2c(c1)c(CC(=O)O)c(C)n2C(=O)c1ccc(Cl)cc1`: the efficacy in test [1] is 67.4%. For the same compound, the result in test [2], in test [3] and in test [4] was inactive.

With `Oc1cccc(-c2c3nc(c(-c4cccc(O)c4)c4ccc([nH]4)c(-c4cccc(O)c4)c4nc(c(-c5cccc(O)c5)c5ccc2[nH]5)CC4)C=C3)c1`, the efficacy in test [1] is 82.1%. In addition, the AC50 is 20 µM (active) in test [2], 22.4 µM (active) in test [3] and 22.4 µM (active) in test [4].

`Cc1ccc2c(c1)c1c3n2CCNC3CCC1` (configuration not stated): the efficacy in test [1] is 68.3%. Moreover, the AC50 in test [2], in test [3] and in test [4] was 28.2 µM (active) each time.

As for `Cc1c(C)n(Cc2ccccc2)c2ccc(C(=O)OCCN(C)C)cc12`, in test [1], the efficacy was 60.6%. For the same compound, the half-maximal activity concentration (AC50) in test [2], in test [3] and in test [4] was 3.16 µM (active) in each case.

In the case of `CCCCC1C(=O)N(c2ccccc2)N(c2ccc(O)cc2)C1=O` (configuration not stated), in test [1], the efficacy is 73.1%. Further, the AC50 was 28.2 µM (active) in test [2] and 39.8 µM (active) in test [4]. The outcome in test [3] was inactive.

For `C#CCN(C)CCCOc1ccc(Cl)cc1Cl`, the efficacy in test [1] was -19.7%. Also, the AC50 in test [2] and in test [4] was 39.8 µM (active) throughout. Also, in test [3], the result was inactive.

Regarding `CN(C)CCCOc1nn(Cc2ccccc2)c2ccccc12`, in test [1], the efficacy was 54.9%. Moreover, the AC50 in test [2] was 7.94 µM (active); in test [3] it was 3.55 µM (active); in test [4], 3.55 µM (active).

With `c1ccc(CN(CC2=NCCN2)c2ccccc2)cc1`, the efficacy in test [1] was 60.7%. Also, the AC50 in test [2] and in test [4] was 39.8 µM (active) throughout. Further, the outcome in test [3] was inactive.

For the compound `CCN(CC)CCOc1ccc(Cc2ccccc2)cc1`, the efficacy in test [1] was 70.7%. Besides, the AC50 in test [2] is 7.94 µM (active); in test [3] it was 3.55 µM (active); in test [4], 3.55 µM (active).

The values are drawn from PubChem BioAssay (NCATS).
